Results as given in PubChem BioAssay AID1159580 (chemical genetic matrix, 2015).
Among all 5,500 compounds or so, about 2,000 (36%) were called active. About 18% were inconclusive and are not listed. This is one part of the list. Unmarked numbers belong to inactive results. No stated cut-off is given here; in the data, active means normalized growth mostly below about 0.91 (no sharp cut-off); inconclusive means no clear call, values can overlap the other calls; inactive means mostly above about 0.92.

Assay: chemical genetic growth profiling, strain panel (AID 1159580);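 further: tested at 20 µM; growth read once vehicle control cultures reached saturation at 30 °C; 1 = growth at the plate median or of vehicle wells; lower values mean less growth of the strain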
Settings: growth OD

In the case of `CC(=O)Oc1ccc(O)cc1`, the normalized growth (S. cerevisiae deletion strains, locus YJL187C, strain SWE1, active compounds read low) is reported as 0.978, the normalized growth (S. cerevisiae deletion strains, locus YJR043C, strain POL32, active compounds read low) is reported as 0.929 and the normalized growth (S. cerevisiae deletion strains, locus YJR075W, strain HOC1, active compounds read low) is reported as 0.955. It also gave a normalized growth (S. cerevisiae deletion strains, locus YKL009W, strain mrt4, active compounds read low) of 1.02, a normalized growth (S. cerevisiae deletion strains, locus YKL068W, active compounds read low) of 1.01 and a normalized growth (S. cerevisiae deletion strains, locus YKL085W, strain MDH1 (second series), active compounds read low) of 1.04. For the same compound, the normalized growth (S. cerevisiae deletion strains, locus YKL085W, strain MDH1, active compounds read low) was 1.04, the normalized growth (S. cerevisiae deletion strains, locus YKL160W, strain elf1, active compounds read low) was 0.995 and the normalized growth (S. cerevisiae deletion strains, locus YKR001C, strain vps1, active compounds read low) was 0.945. It also gave a normalized growth (S. cerevisiae deletion strains, locus YKR026C, strain gcn3, active compounds read low) of 0.979, a normalized growth (S. cerevisiae deletion strains, locus YKR091W, strain srl3, active compounds read low) of 0.985 and a normalized growth (S. cerevisiae deletion strains, locus YLL001W, strain dnm1, active compounds read low) of 0.994. The normalized growth (S. cerevisiae deletion strains, locus YLL026W, active compounds read low) was 0.987, the normalized growth (S. cerevisiae deletion strains, locus YLL041C, strain sdh2, active compounds read low) was 0.99 and the normalized growth (S. cerevisiae deletion strains, locus YLR027C, strain aat2, active compounds read low) was 0.993. The normalized growth (S. cerevisiae deletion strains, locus YLR039C, strain RIC1, active compounds read low) was 1.05, the normalized growth (S. cerevisiae deletion strains, locus YLR058C, strain SHM2, active compounds read low) was 0.991 and the normalized growth (S. cerevisiae deletion strains, locus YLR102C, strain apc9, active compounds read low) was 1.02. The normalized growth (S. cerevisiae deletion strains, locus YLR221C, strain rsa3, active compounds read low) was 0.959, the normalized growth (S. cerevisiae deletion strains, locus YLR258W, strain gsy2, active compounds read low) was 0.989 and the normalized growth (S. cerevisiae deletion strains, locus YLR262C, strain YPT6 (second series), active compounds read low) was 0.996. The normalized growth (S. cerevisiae deletion strains, locus YLR262C, strain YPT6, active compounds read low) was 0.926, the normalized growth (S. cerevisiae deletion strains, locus YLR268W, strain sec22, active compounds read low) was 0.977 and the normalized growth (S. cerevisiae deletion strains, locus YLR320W, strain mms22, active compounds read low) was 0.923. The normalized growth (S. cerevisiae deletion strains, locus YLR330W, strain CHS5, active compounds read low) was 0.914 (active), the normalized growth (S. cerevisiae deletion strains, locus YLR342W, strain FKS1 (second series), active compounds read low) was 0.819 and the normalized growth (S. cerevisiae deletion strains, locus YLR342W, strain FKS1, active compounds read low) was 0.979. The normalized growth (S. cerevisiae deletion strains, locus YLR357W, strain rsc2, active compounds read low) was 0.988, the normalized growth (S. cerevisiae deletion strains, locus YLR370C, strain arc18, active compounds read low) was 1 and the normalized growth (S. cerevisiae deletion strains, locus YLR371W, strain rom2, active compounds read low) was 1.02. For the same compound, the normalized growth (S. cerevisiae deletion strains, locus YLR384C, strain iki3, active compounds read low) was 0.997, the normalized growth (S. cerevisiae deletion strains, locus YLR418C, strain cdc73, active compounds read low) was 0.934 and the normalized growth (S. cerevisiae deletion strains, locus YML016C, strain PPZ1, active compounds read low) was 1.01. The normalized growth (S. cerevisiae deletion strains, locus YML032C, strain rad52, active compounds read low) was 0.967, the normalized growth (S. cerevisiae deletion strains, locus YML120C, strain ndi1, active compounds read low) was 1.02 and the normalized growth (S. cerevisiae deletion strains, locus YML124C, strain tub3, active compounds read low) was 1.03. It also gave a normalized growth (S. cerevisiae deletion strains, locus YMR058W, strain fet3, active compounds read low) of 0.979, a normalized growth (S. cerevisiae deletion strains, locus YMR078C, strain ctf18, active compounds read low) of 1.03 and a normalized growth (S. cerevisiae deletion strains, locus YMR125W, strain sto1, active compounds read low) of 0.977. It also gave a normalized growth (S. cerevisiae deletion strains, locus YMR129W, active compounds read low) of 0.99, a normalized growth (S. cerevisiae deletion strains, locus YMR205C, strain PFK2, active compounds read low) of 1 and a normalized growth (S. cerevisiae deletion strains, locus YMR223W, strain ubp8, active compounds read low) of 1. The normalized growth (S. cerevisiae deletion strains, locus YMR231W, strain pep5, active compounds read low) was 0.962, the normalized growth (S. cerevisiae deletion strains, locus YMR263W, strain SAP30, active compounds read low) was 0.991 and the normalized growth (S. cerevisiae deletion strains, locus YMR307W, strain GAS1, active compounds read low) was 0.791. For the same compound, the normalized growth (S. cerevisiae deletion strains, locus YNL067W, strain RPL9B, active compounds read low) was 0.966, the normalized growth (S. cerevisiae deletion strains, locus YNL071W, strain lat1, active compounds read low) was 0.961 and the normalized growth (S. cerevisiae deletion strains, locus YNL128W, strain TEP1, active compounds read low) was 1.01. The normalized growth (S. cerevisiae deletion strains, locus YNL153C, strain GIM3, active compounds read low) was 0.956, the normalized growth (S. cerevisiae deletion strains, locus YNL209W, strain ssb2, active compounds read low) was 0.988 and the normalized growth (S. cerevisiae deletion strains, locus YNL233W, strain BNI4, active compounds read low) was 0.94. The normalized growth (S. cerevisiae deletion strains, locus YNL248C, strain rpa49, active compounds read low) was 0.956, the normalized growth (S. cerevisiae deletion strains, locus YNL250W, strain rad50, active compounds read low) was 1.04 and the normalized growth (S. cerevisiae deletion strains, locus YNL271C, strain bni1, active compounds read low) was 1.04. It also gave a normalized growth (S. cerevisiae deletion strains, locus YNL298W, strain CLA4, active compounds read low) of 1.03, a normalized growth (S. cerevisiae deletion strains, locus YNL307C, strain MCK1, active compounds read low) of 0.96 and a normalized growth (S. cerevisiae deletion strains, locus YNL322C, strain KRE1 (second series), active compounds read low) of 0.993. For the same compound, the normalized growth (S. cerevisiae deletion strains, locus YNL322C, strain KRE1, active compounds read low) was 0.996, the normalized growth (S. cerevisiae deletion strains, locus YNR049C, strain mso1, active compounds read low) was 0.989 and the normalized growth (S. cerevisiae deletion strains, locus YNR052C, strain pop2, active compounds read low) was 1.02. It also gave a normalized growth (S. cerevisiae deletion strains, locus YOL012C, strain htz1) of 0.741, a normalized growth (S. cerevisiae deletion strains, locus YOL147C, strain pex11, active compounds read low) of 1.03 and a normalized growth (S. cerevisiae deletion strains, locus YOR001W, strain rrp6, active compounds read low) of 0.992. The normalized growth (S. cerevisiae deletion strains, locus YOR061W, strain CKA2, active compounds read low) was 1.01, the normalized growth (S. cerevisiae deletion strains, locus YOR069W, strain VPS5, active compounds read low) was 1.01 and the normalized growth (S. cerevisiae deletion strains, locus YOR070C, strain gyp1, active compounds read low) was 0.975. It also gave a normalized growth (S. cerevisiae deletion strains, locus YOR080W, strain dia2, active compounds read low) of 0.998, a normalized growth (S. cerevisiae deletion strains, locus YOR083W, strain WHI5, active compounds read low) of 0.974 and a normalized growth (S. cerevisiae deletion strains, locus YOR106W, strain vam3, active compounds read low) of 0.995. The normalized growth (S. cerevisiae deletion strains, locus YOR136W, strain idh2, active compounds read low) was 1.01, the normalized growth (S. cerevisiae deletion strains, locus YOR144C, strain elg1, active compounds read low) was 1.03 and the normalized growth (S. cerevisiae deletion strains, locus YOR184W, strain ser1, active compounds read low) was 0.984. It also gave a normalized growth (S. cerevisiae deletion strains, locus YOR265W, strain rbl2, active compounds read low) of 1.01, a normalized growth (S. cerevisiae deletion strains, locus YOR270C, strain vph1, active compounds read low) of 0.986 and a normalized growth (S. cerevisiae deletion strains, locus YOR290C, strain snf2, active compounds read low) of 0.995. It also gave a normalized growth (S. cerevisiae deletion strains, locus YOR316C, strain cot1, active compounds read low) of 1.04, a normalized growth (S. cerevisiae deletion strains, locus YPL051W, strain arl3, active compounds read low) of 0.962 and a normalized growth (S. cerevisiae deletion strains, locus YPL078C, strain atp4, active compounds read low) of 1.02. For the same compound, the normalized growth (S. cerevisiae deletion strains, locus YPL106C, strain sse1, active compounds read low) was 0.991, the normalized growth (S. cerevisiae deletion strains, locus YPL240C, strain hsp82, active compounds read low) was 0.999 and the normalized growth (S. cerevisiae deletion strains, locus YPL241C, strain CIN2, active compounds read low) was 1.02. It also gave a normalized growth (S. cerevisiae deletion strains, locus YPR119W, strain clb2, active compounds read low) of 1.01, a normalized growth (S. cerevisiae deletion strains, locus YPR141C, strain kar3, active compounds read low) of 1.03 and a normalized growth (S. cerevisiae deletion strains, locus YPR163C, strain tif3, active compounds read low) of 0.974. The normalized growth (S. cerevisiae deletion strains, locus YPR167C, strain met16, active compounds read low) was 1.03, the normalized growth (S. cerevisiae deletion strains, strain wtn01, active compounds read low) was 0.995 and the normalized growth (S. cerevisiae strains, strain wild type, active compounds read low) was 0.925.
